# Data as given in PubChem BioAssay (Tox21).
# Values without a mark were called inactive. Calls come from the whole dose curve.
# Experiment: qHTS assay to identify small molecule agonists of the estrogen related receptor (ERR) signaling pathway from Tox21 library (AID 1224849); note: nearly all actives have a fitted effect of over 15% in size
# Settings: ERR reporter cell line, ONE-Glo luciferase, 18 h; at 92.4 µM (top of the series) unless noted
# Source text: National Center for Advancing Translational Sciences [NCATS]
# NIH Chemical Genomics Center [NCGC]
# U.S. Environmental Protection Agency [EPA]
# National Institutes of Environmental Health Sciences [NIEHS]
# National Toxicology Program [NTP]
# Estrogen related receptors (ERRs), the first orphan nuclear receptors discovered, play an important role in the control of cellular energy metabolism. ERRs are required for high-energy production in response to the environmental challenges. ERR-alpha was also identified as an adverse marker for breast cancer progression; ERR-alpha-positive tumors have a poor prognosis. To screen and to identify environmental compounds that perturb the ERR signaling pathways could provide valuable information for potential therapeutic or preventive measures in the treatment of metabolic disease. For identifying ERR agonists, ERR cell line (provided by NTP) has been used to screen Tox21 10K library.
# The ERR cells were dispensed at 2,000 cells/5 ul/well in 1536-well white plates using a Multidrop dispenser. After the assay plates were incubated at a 37 C/5% CO2 incubator for 6 hours, 23 nL of compounds dissolved in DMSO, positive and negative controls or DMSO only was transferred to the assay plate by a pin tool. The plates were incubated at 37 C for 18 hours. 4 ul/well of One-Glo reagent was added into the assay plates using a Flying Reagent Dispenser. After 30-minute incubation at room temperature, the luminescence intensity in the plates was measured using a ViewLux plate reader.
# % is set by controls: 0 for no effect and ±100 for the full control effect.
row,SMILES,"activity change, positive = activation"
1,COC(=O)C1=C(C)NC(C)=C(C(=O)OC(C)(C)CN(C)CCC(c2ccccc2)c2ccccc2)C1c1cccc([N+](=O)[O-])c1 (stereo not given),-45.4% [at 42.5 µM]
2,CCOC(=O)c1ccc(NC(=O)CN2CCCCC2)cc1,5.71% [at 42.5 µM]
3,CC[C@@H](CO)NCCN[C@@H](CC)CO,0.599% [at 42.5 µM]
4,CCNc1nc(N)nc(Cl)n1,3.57%
5,O=C1CC[C@@H](C(=O)O)N1,3.84% [at 42.5 µM]
6,C1CCCCC1,7.76%
7,CC(=O)OC(C)C[N+](C)(C)C (stereo not given),7.44% [at 42.5 µM]
8,CC(C)(C)CCCCCCOC(=O)c1ccccc1C(=O)OCCCCCCC(C)(C)C,-3.55%
9,O=C(O)c1cc(Cl)cc(Cl)c1O,0.37%
10,CCCCCCC(O)CCOC(C)=O (stereo not given),-0.596% [at 240 µM]
11,CC(=O)NNC(C)=O,2.66%
12,Cc1c[nH]c2ccccc12,0.349% [at 42.5 µM]
13,CN(C)CC/C=C1\c2ccccc2Sc2ccc(Cl)cc21,-17.7% [at 42.5 µM]
14,CCC(CO)(CO)[N+](=O)[O-],1.64%
15,Cc1oc(=O)oc1COC(=O)[C@@H]1N2C(=O)[C@@H](NC(=O)[C@H](N)c3ccccc3)[C@H]2SC1(C)C,1.21% [at 42.5 µM]
16,CCCOC(=O)c1c(Cl)c(Cl)c(Cl)c(Cl)c1C(=O)OCCC,6.22%
17,CC12CC3CC(C)(C1)CC(N)(C3)C2,-0.576% [at 42.5 µM]
18,CN1C(CSCC(F)(F)F)Nc2cc(Cl)c(S(N)(=O)=O)cc2S1(=O)=O (stereo not given),-16.7% [at 42.5 µM]
19,CN=C(N)NC(=O)Nc1c(C)cccc1C,-0.434% [at 42.5 µM]
20,CCN(CC)c1ccc(C(=C2C=CC(=[N+](CC)CC)C=C2)c2ccc(S(=O)(=O)O)cc2S(=O)(=O)[O-])cc1,-60.1%

row,SMILES,"activity change, positive = activation"
1,CCCCC(CC)COS(=O)(=O)O (stereo not given),3.39%
2,COc1cc(NS(=O)(=O)c2ccc(N)cc2)nc(C)n1,5.82% [at 42.5 µM]
3,CC(C)c1ccc(C#N)cc1,-9.84%
4,CCCCCCCCCCCC(=O)OCC(O)CO (stereo not given),2.33%
5,CC1CCC(C(C)CS)CC1S (stereo not given),4.8%
6,CC/C=C\C/C=C\C/C=C\CCCCCCCC(=O)OCC,-28.4%
7,OCC(CO)n1cnc(-c2ccc(F)cc2)c1-c1ccnc(Oc2ccccc2)n1,-29%
8,CC1C(C)(C)C2=C(C(=O)CCC2)C1(C)C (stereo not given),-0.756%
9,O=C(O)CN1C(=O)c2cccc3cccc(c23)C1=O,3.18% [at 42.5 µM]
10,CC(C)CC(O)CC(C)C,2.06%
11,CCC1CCC(CCC(=O)O)C1 (stereo not given),-14.4%
12,Cc1ccc2nc(N)[nH]c(=O)c2c1Sc1ccncc1,-24.3% [at 42.5 µM]
13,[Cl][Nd]([Cl])[Cl],-6.02%
14,CCN(Cc1cccc(S(=O)(=O)O)c1)c1ccc(C(=C2C=CC(=[N+](CC)Cc3cccc(S(=O)(=O)O)c3)C=C2)c2ccc(O)cc2S(=O)(=O)[O-])cc1,-59.2% [at 42.5 µM]
15,O=C(O)CCS,4.53%
16,CC(CCc1ccc(O)cc1)NCCc1ccc(O)c(O)c1 (stereo not given),-12.3% [at 42.5 µM]
17,COc1ccc(/C=C/C(=O)c2ccc(OC)cc2OC)cc1,-32.9% [at 42.5 µM]
18,O=C(O)c1cccc(Oc2ccccc2)c1,-1.12%
19,CC(C)(C)S,4.53%
20,O=C(c1ccccc1)c1ccc(O)cc1,-59.8%
